Test results published in PubChem BioAssay.
Calls of active or inactive are those of the source.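 The calls were made as follows, unless noted: active = mean z-score across replicates of 1.96 or higher in either the MELAS or the Rieske mutant cell line; inactive = the rest.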

Experiments:
[1] = viability loss with induced miR-34 in A549 – imaging, A549 dox-inducible miR-34, nuclei and caspase counts, primary screen (AID 1347080;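 active = compounds whose cell count with miR-34 switched on is under 0.7 times the count with it off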; also: test concentration not given here); details: A549 miR-34 inducible, Hoechst nuclei count, 48 h
[2] = MELAS cybrid and Rieske KO viability enhancers – cell-based, MELAS cybrids, Rieske KO mouse fibroblasts, CellTiter-Glo, primary screen (AID 1508586); details: low glucose;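 also: test concentration not given here; z relative to plate mean and SD of compound and empty wells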
[3] = galactose survival enhancers in mitochondrial complex I cybrids – cell-based, galactose medium, ATP luminescence, primary screen (AID 1645843;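 active = z-score of at least 1.8 in each of two replicates, scored against plate mean and spread of sample wells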;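 also: positive z means more ATP and so rescue of galactose-driven cybrid death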); details: complex I mutant cybrid cells, 72 h, stronger effect = higher value
[4] = stronger effect = lower value, cell number ratio, induced over uninduced
[5] = measured here: relative caspase fold change +Dox/-Dox
[6] = measured here: total cells with miR-34 induction, stronger effect = lower value
[7] = measured here: total cells without miR-34 induction
[8] = MELAS cybrid survival, CellTiter-Glo 48 h, stronger effect = higher value
[9] = Rieske KO mouse fibroblast survival, CellTiter-Glo 72 h

Compound | fold change [1, 4] | fold change [1, 5] | cell count [1, 6] | cell count [1, 7] | z-score [2, 8] | z-score [2, 9] | z-score [3]
NCCC(O)C(=O)NC1CC(N)C(OC2OC(CN)C(O)C(O)C2O)C(O)C1OC1OC(CO)C(O)C(N)C1O (configuration not stated) | 0.888 (inactive) | 0.936 | 8210 | 9240 | -1.15 (inactive) | -0.0039 | 0.985 (inactive)
O=C(O)COc1cccc2ccccc12 | 0.847 (inactive) | 0.59 | 7750 | 9150 | -0.276 (inactive) | 0.135 | 0.555 (inactive)
COc1cc(OC)c(-c2nnc3ccccn23)cc1OC | 0.917 (inactive) | 1.49 | 9720 | 10600 | -0.104 (inactive) | 0.208 | -0.52 (inactive)
CCn1ncc(NC(=O)Cn2nc(C)c(-c3cccc(C(C)=O)c3)c2C)n1 | 0.83 (inactive) | 2.28 | 2420 | 2910 | -0.514 (inactive) | -0.567 | -0.465 (inactive)
Cc1ncsc1-c1ccn(CC(=O)Nc2ccnn2C2CCCCC2)n1 | 0.823 (inactive) | 0.676 | 7140 | 8680 | -0.424 (inactive) | 0.121 | -0.57 (inactive)
COc1cc(N(C)CC2COc3ccccc3O2)nc(N)n1 (configuration not stated) | 0.844 (inactive) | 2.02 | 3500 | 4140 | 0.477 (inactive) | -0.0472 | -0.58 (inactive)
